# Results from the supplement of paper PMC8728848.
# About 410 targets per protein were measured; listed, in parts, are those with the strongest signals and a random draw of the rest.
# Experiments:
# Assay in all cases: glycan array binding signal (z-score within array); higher = stronger binding
# Details in all cases: glycan notation: IUPAC condensed, linker removed
# [1] = target: GalNAc(b1-4)GlcNAc(b1-2)Man(a1-3)[GalNAc(b1-4)GlcNAc(b1-2)Man(a1-6)]Man(b1-4)GlcNAc(b1-4)GlcNAc
# How it was run: (§1)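 The Consortium for Functional Glycomics database supplied 3228 glycan arrays, of which those lacking an available protein sequence were dropped. The binding signal, a within-array Z-score, was averaged across arrays of the same protein sequence and across linkers. Negative scores can be read as non-binding.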
# [2] = target: GlcNAc(b1-2)Man(a1-3)[GlcNAc(b1-4)][GlcNAc(b1-2)Man(a1-6)]Man(b1-4)GlcNAc(b1-4)GlcNAc
# How it was run: as §1
# [3] = target: GlcNAc(b1-3)Gal(b1-4)Glc
# How it was run: as §1
# [4] = target: GlcNAc(b1-3)Gal(b1-4)GlcNAc
# How it was run: as §1
# [5] = target: GlcNAc(b1-3)Gal(b1-4)GlcNAc(b1-2)Man(a1-3)[GlcNAc(b1-3)Gal(b1-4)GlcNAc(b1-2)Man(a1-6)]Man(b1-4)GlcNAc(b1-4)GlcNAc
# How it was run: as §1
# [6] = target: GlcNAc(b1-3)Gal(b1-4)GlcNAc(b1-3)Gal(b1-4)GlcNAc(b1-2)Man(a1-3)[GlcNAc(b1-3)Gal(b1-4)GlcNAc(b1-3)Gal(b1-4)GlcNAc(b1-2)Man(a1-6)]Man(b1-4)GlcNAc(b1-4)GlcNAc
# How it was run: as §1
# [7] = target: GlcNAc(b1-3)Gal(b1-4)GlcNAc(b1-6)[GlcNAc(b1-3)Gal(b1-3)]GalNAc
# How it was run: as §1
# [8] = target: Man(a1-2)Man(a1-3)[Man(a1-2)Man(a1-6)]Man(a1-6)[Man(a1-2)Man(a1-2)Man(a1-3)]Man
# How it was run: as §1
# [9] = target: Man(a1-3)[Man(a1-6)]Man(b1-4)GlcNAc(b1-4)[Fuc(a1-6)]GlcNAc
# How it was run: as §1
# [10] = target: Neu5Ac(a2-3)Gal(b1-3)GlcNAc(b1-2)[Neu5Ac(a2-3)Gal(b1-3)GlcNAc(b1-4)]Man(a1-6)[Neu5Ac(a2-3)Gal(b1-3)GlcNAc(b1-2)Man(a1-3)]Man(b1-4)GlcNAc(b1-4)GlcNAc
# How it was run: as §1
# [11] = target: Neu5Ac(a2-3)Gal(b1-4)GlcNAc(b1-2)Man
# How it was run: as §1
# [12] = target: Neu5Ac(a2-3)Gal(b1-4)GlcNAc(b1-3)Gal(b1-4)GlcNAc(b1-2)Man(a1-3)[Neu5Ac(a2-3)Gal(b1-4)GlcNAc(b1-3)Gal(b1-4)GlcNAc(b1-2)Man(a1-6)]Man(b1-4)GlcNAc(b1-4)GlcNAc
# How it was run: as §1
# [13] = target: Neu5Ac(a2-3)Gal(b1-4)GlcNAc(b1-3)Gal(b1-4)GlcNAc(b1-3)[Neu5Ac(a2-3)Gal(b1-4)GlcNAc(b1-3)Gal(b1-4)GlcNAc(b1-6)]GalNAc
# How it was run: as §1
# [14] = target: Neu5Ac(a2-3)Gal(b1-4)[Fuc(a1-3)]GlcNAc(b1-2)Man
# How it was run: as §1
# [15] = target: Neu5Ac(a2-6)Gal(b1-4)GlcNAc(b1-2)Man(a1-3)[GlcNAc(b1-2)Man(a1-6)]Man(b1-4)GlcNAc(b1-4)GlcNAc
# How it was run: as §1
# [16] = target: Neu5Ac(a2-6)Gal(b1-4)GlcNAc(b1-2)Man(a1-6)Man(b1-4)GlcNAc(b1-4)GlcNAc
# How it was run: as §1
# [17] = target: Neu5Ac(a2-6)Gal(b1-4)GlcNAc(b1-3)Gal(b1-4)GlcNAc(b1-2)Man(a1-3)[Neu5Ac(a2-6)Gal(b1-4)GlcNAc(b1-3)Gal(b1-4)GlcNAc(b1-2)Man(a1-6)]GalNAc
# How it was run: as §1
# [18] = target: Neu5Ac(a2-6)Gal(b1-4)GlcNAc(b1-3)Gal(b1-4)GlcNAc(b1-3)[Neu5Ac(a2-6)Gal(b1-4)GlcNAc(b1-3)Gal(b1-4)GlcNAc(b1-6)]GalNAc
# How it was run: as §1
# [19] = target: Neu5Ac(a2-6)Gal(b1-4)GlcNAc(b1-3)Gal(b1-4)[Fuc(a1-3)]GlcNAc(b1-3)Gal(b1-4)[Fuc(a1-3)]GlcNAc
# How it was run: as §1
# [20] = target: Neu5Ac(a2-6)GalNAc
# How it was run: as §1
# [21] = target: Neu5Ac(a2-6)GalNAc(b1-4)GlcNAc6S
# How it was run: as §1
# [22] = target: Neu5Ac(a2-8)Neu5Ac(a2-3)Gal(b1-4)Glc
# How it was run: as §1
# [23] = target: Neu5Ac(a2-8)Neu5Ac(a2-8)Neu5Ac(a2-8)Neu5Ac(a2-3)[GalNAc(b1-4)]Gal(b1-4)Glc
# How it was run: as §1
# [24] = target: Neu5Ac(b2-6)GalNAc
# How it was run: as §1
# [25] = target: Neu5Ac9Ac(a2-3)Gal(b1-3)GlcNAc
# How it was run: as §1
# [26] = target: Neu5Gc(a2-6)Gal(b1-4)GlcNAc
# How it was run: as §1
# [27] = target: Neu5Gc(a2-6)GalNAc
# How it was run: as §1
# [28] = target: Neu5Gc(a2-8)Neu5Gc(a2-3)Gal(b1-4)GlcNAc
# How it was run: as §1
binder,measurement,setting,value
Aap lectin (Staphylococcus epidermidis) (protein) VNLNYSSPFMSLLSMPADSSSNNTKNTIDIPPTTVKGRDNYDFYGRVDIESNPTDLNATNLTRYNYGQPPGTTTAGAVQFKNQVSFDKDFDFNIRVANNRQSNTTGADGWGFMFSKKDGDDFLKNGGILREKGTPSAAGFRIDTGYYNNDPLDKIQKQAGQGYRGYGTFVKNDSQGNTSKVGSGTPSTDFLNYADNTTNDLDGKFHGQKLNNVNLKYNASNQTFTATYAGKTWTATLSELGLSPTDSYNFLVTSS,glycan array binding signal (z-score),[1],3.29
same,glycan array binding signal (z-score),[2],-0.698
same,glycan array binding signal (z-score),[3],0.941
same,glycan array binding signal (z-score),[4],-0.278
same,glycan array binding signal (z-score),[5],0.543
same,glycan array binding signal (z-score),[6],3.83
same,glycan array binding signal (z-score),[7],-0.968
same,glycan array binding signal (z-score),[8],-0.858
same,glycan array binding signal (z-score),[9],-0.887
same,glycan array binding signal (z-score),[10],-0.885
same,glycan array binding signal (z-score),[11],-0.335
same,glycan array binding signal (z-score),[12],-0.87
same,glycan array binding signal (z-score),[13],-0.88
same,glycan array binding signal (z-score),[14],-0.708
same,glycan array binding signal (z-score),[15],-0.88
same,glycan array binding signal (z-score),[16],-0.806
same,glycan array binding signal (z-score),[17],-0.905
same,glycan array binding signal (z-score),[18],2.93
same,glycan array binding signal (z-score),[19],-0.333
same,glycan array binding signal (z-score),[20],-0.816
same,glycan array binding signal (z-score),[21],-1.16
same,glycan array binding signal (z-score),[22],-0.83
same,glycan array binding signal (z-score),[23],-0.444
same,glycan array binding signal (z-score),[24],-0.527
same,glycan array binding signal (z-score),[25],0.704
same,glycan array binding signal (z-score),[26],-0.275
same,glycan array binding signal (z-score),[27],-0.523
same,glycan array binding signal (z-score),[28],1.51
